# Test results as given in article PMC5540273 (PLoS ONE, 2017).
# Experiments:
# Details in all cases: concentration: 1 μM, replicates: in singlicate; n = 1
# BMX = tested on: BMX
# BRAF = tested on: BRAF
# BRK = tested on: T1, BRK
# T1 construct: gene PTK6
# BRSK1 = tested on: BRSK1
# BRSK2 = tested on: BRSK2
# BTK = tested on: BTK
# BUB1 = tested on: BUB1
# CAMK1B = tested on: CAMK1B
# CAMK1D = tested on: CAMK1D
# CAMK1G = tested on: CAMK1G
# 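Note: KINOMEscan kinase panel screen.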
SMILES,%Inh (BMX),%Inh (BRAF),%Inh (BRK),%Inh (BRSK1),%Inh (BRSK2),%Inh (BTK),%Inh (BUB1),%Inh (CAMK1B),%Inh (CAMK1D),%Inh (CAMK1G)
COCCOCCOc1cc2ncc3c4ccc(C#N)cc4[nH]c3c2cc1OC,35%,0%,18%,0%,12%,0%,96.7%,14%,25%,1%
CCn1c(-c2nonc2N)nc2c(C#CC(C)(C)O)ncc(OCCCCN)c21.O=C(O)C(F)(F)F.O=C(O)C(F)(F)F [GSK507274],19%,8%,27%,0%,0%,0%,37%,0%,40%,7%
Nc1ncc(-c2cccnc2)c2scc(-c3ccc4c(c3)CCN4C(=O)Cc3ccccc3)c12 [GSK683281],20%,0%,68%,27%,0%,0%,0%,0%,22%,21%
Cl.Cl.NCC(NCc1ccc(-c2ccnc3[nH]ccc23)s1)c1ccccc1 (stereo not shown) [GSK1321565],8%,0%,0%,0%,0%,0%,64%,59%,17%,11%
c1ccc(Oc2ccc(Nc3ccnc4cc(-c5ccc(CNCCN6CCOCC6)o5)ccc34)cc2)nc1 [GW567145],20%,0%,85%,0%,0%,86%,54%,0%,2%,0%
O=C(Nc1cccc(-c2nn3ccccc3c2-c2ccnc(Nc3cccc(F)c3)n2)c1)c1c(F)ccc(F)c1Cl [GSK357952],63%,36%,69%,5%,0%,42%,29%,21%,12%,0%
COc1ccc(CNC(=O)NC2CCN(c3ccnc(Nc4ccc(F)cc4)n3)CC2)cc1 [GSK1379788],3%,0%,0%,0%,0%,0%,56%,7%,15%,0%
Cc1cccc(NC(=O)Nc2ccc(Oc3ncnc4ccn(C)c34)cc2)c1,0%,0%,0%,0%,0%,91.6%,0%,14%,6%,0%
COc1cc(Nc2nccc(N3CCC(NC(=O)c4cc5ccccc5s4)C3)n2)cc(OC)c1OC (stereo not shown) [GSK1379760],1%,4%,11%,0%,4%,67%,26%,49%,14%,18%
FC(F)(F)c1ccc(/C=C/c2cncnc2Nc2ccc3[nH]c(Cc4ccccc4)nc3c2)cc1 [GW709199],0%,0%,11%,3%,8%,19%,0%,0%,5%,0%
COC(=O)Nc1nc2cc(Oc3ccc(NC(=O)Nc4cc(C(F)(F)F)ccc4F)cn3)ccc2[nH]1.Cl.Cl [GW681170],5%,73%,0%,0%,0%,0%,3%,28%,12%,44%
COc1cc(Nc2ncc3c(C)nc(-c4cc5ccccc5[nH]4)n3n2)cc(OC)c1OC [GW869516],25%,0%,36%,0%,14%,0%,0%,0%,8%,0%
Cc1ccc(C)c(NC(=O)NC2CCN(c3ccnc(Nc4ccc(F)cc4)n3)C2)c1 (stereo not shown) [GSK1379720],0%,0%,21%,0%,0%,0%,49%,0%,6%,11%
O=C(O)C(F)(F)F.O=C(O)C(F)(F)F.O=c1[nH]ccc2nc(N[C@@H]3CCCNC3)nc(Nc3ccc(S(=O)(=O)N4CCOCC4)cc3)c12 [GSK2177277],58%,0%,9%,69%,69%,90.7%,90.5%,100%,99.1%,74%
COC(=O)Nc1nc2ccc(Oc3ccc(NC(=O)Nc4cc(C(F)(F)F)ccc4F)cc3)cc2n1C.Cl [GW692089],5%,57%,0%,0%,26%,59%,42%,0%,1%,0%
Cc1ccc(S(=O)(=O)Nc2ccc(Nc3nccc(Nc4cccc5[nH]ncc45)n3)cc2)cc1 [GSK581271],5%,6%,34%,5%,0%,0%,44%,7%,8%,0%
